From the supplement of paper PMC12632987

T1: USP38, Q8NB14
T1 chain: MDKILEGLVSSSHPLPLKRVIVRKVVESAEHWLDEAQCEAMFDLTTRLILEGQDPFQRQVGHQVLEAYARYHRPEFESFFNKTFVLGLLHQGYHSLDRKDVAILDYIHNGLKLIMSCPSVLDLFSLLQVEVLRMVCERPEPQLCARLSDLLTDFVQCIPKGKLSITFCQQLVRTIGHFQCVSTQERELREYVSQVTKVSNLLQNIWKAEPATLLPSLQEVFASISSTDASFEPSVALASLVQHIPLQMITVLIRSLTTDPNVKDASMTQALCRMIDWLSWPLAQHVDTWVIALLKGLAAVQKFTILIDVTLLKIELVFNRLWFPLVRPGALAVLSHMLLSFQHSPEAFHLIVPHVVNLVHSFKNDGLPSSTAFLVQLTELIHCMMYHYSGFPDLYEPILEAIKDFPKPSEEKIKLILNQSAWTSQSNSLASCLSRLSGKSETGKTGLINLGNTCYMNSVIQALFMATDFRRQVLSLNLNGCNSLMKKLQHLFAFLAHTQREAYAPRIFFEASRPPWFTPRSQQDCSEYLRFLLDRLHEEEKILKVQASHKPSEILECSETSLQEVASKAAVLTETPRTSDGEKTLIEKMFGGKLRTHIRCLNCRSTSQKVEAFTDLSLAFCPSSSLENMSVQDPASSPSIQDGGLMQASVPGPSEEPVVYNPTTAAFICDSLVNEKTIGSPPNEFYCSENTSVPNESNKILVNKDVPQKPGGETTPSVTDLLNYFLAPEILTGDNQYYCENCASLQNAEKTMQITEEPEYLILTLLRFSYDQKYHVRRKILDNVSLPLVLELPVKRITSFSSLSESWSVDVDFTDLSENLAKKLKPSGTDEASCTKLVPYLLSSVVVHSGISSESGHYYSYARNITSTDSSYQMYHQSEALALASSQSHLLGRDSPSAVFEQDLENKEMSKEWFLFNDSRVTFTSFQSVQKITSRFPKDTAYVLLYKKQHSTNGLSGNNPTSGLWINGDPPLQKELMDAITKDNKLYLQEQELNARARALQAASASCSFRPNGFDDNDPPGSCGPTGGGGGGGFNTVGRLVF

B1: usp_38_diff_out_18_14_271 (protein)
chain: SEELAAALQSNLESLERAVREDTERVIRLLEKNRDDPERVKRIVERAERDLAGVEAYAQEVLREARAAGDAATQEAAERLLEEARRAREEIRRKAEEVLA
B2: usp_38_diff_out_18_14_272 (protein)
chain: DEELSEALLSNLKSLKEDVKEYTKRVLRLLEANKDDPERVKRIYERAERNLEGVEKFAEEVLKEAKERGDEEVQKAAKELKEEAKKAREEIKKKVKEVLA
B3: usp_38_diff_out_18_14_269 (protein)
chain: SAELAAAKVSNLKTLKEDVERDTERVIRLLEANRDDPERVRRIHERALRNLEGVRKYAEEVKEEAEKEGDKETVKAAEELLKKIEEARRRIDARYAEVMA
B4: usp_38_diff_out_18_14_262 (protein)
chain: SEELAQADIDALNLLKEDVKKDTERKIRLLKKAKDDPELVKRIYERAKRNLEGVRTYAEEIKKRAEEAGDEETIKAAEELLKEIEEAEKKLEEAYKEVMA
B5: usp_38_diff_out_18_14_274 (protein)
chain: SEELSEALKSNLESLKKDVEKDTKRTIELLKKNKDDPERVKRIVERAERNLEGVITFAEEVLKEAEKRGDEEVKKAAEELIKKAKEALEKIKEEAKKVLA
B6: usp_38_diff_out_18_14_260 (protein)
chain: SEELKEATISNLKSLKEDVKEDTERVIRLLKARKDDPEQVKRIYERAKRNLEGVKTYAEEVLKEAEEEGWEELKKAAEELLKEIEEAEKKIEAEVKEVLA
B7: usp_38_diff_out_18_14_266 (protein)
chain: SEELDEALVKNLETLKKDVKENTERVIKLLRKNKDDPERVKRIYERAKRNLEGVKKYAEEVLKEAEKRGWKKTVKAAKELLKEVEEAKKKIEEEYKKVME
B8: usp_38_diff_out_18_14_273 (protein)
chain: SEERREALLSNLKSLKKDVKEYTKRVLKLLEKNKNDPERVKRIYERAKRNLAGVKAYAEEVLKEAKEEGDEETLKAAEELIKEAKEAEEKIKKKVEEVLK
B9: usp_38_diff_out_18_14_264 (protein)
chain: SEELSEAEKSALKLLKKDVEEETERVIRLLRQAKDDPERVKRIYERAKRNLAGVRKYAEEVLKRAEEAGDEETKKAAEELLKKIEEAEKRIEEEYKRVTA
B10: usp_38_diff_out_18_14_270 (protein)
chain: SEELKKALLSNLESLKKDVKEYTERVLRLLEKRKDDPEQVERIVERAERDLAGVEEYAKEVLKEAKKLGDEELLKAAEELIKLTKEARERIEKKREEVLK
B11: usp_38_diff_out_18_14_259 (protein)
chain: SEELTEALISNLESLKEDVKKDTERVIRLLEKRKDDPEQVKRIKERFERDLAGVEKYAKEVLEEAKKEGNEKLAKAAEELLKTVEAARKEVEEKVAKVLA
B12: usp_38_diff_out_18_14_268 (protein)
chain: SEELAEAEVSNLKTLERDVKEDTERVIRLLRKNKDDPERVKRIYERAKRDLAGVRAYAEEVKRRAEEEGWEEVVAAAERLLKTIDEARKRIEEEYKRVME
B13: usp_38_diff_out_18_14_261 (protein)
chain: SEELSEAKISALKLLEKSVKEDTERKIRLLEKAKDDPERVKRIYERALRELAGVREYAEEVLKEAKEAGDEETAEAAKRLLKTIEEARERLEEEYKRVMA
B14: usp_38_diff_out_18_14_263 (protein)
chain: SEELAQADIDALNLLKKDVEEDTERVIRLLEKSKDDPERVKRIYERALRNLAGVKKYAEEVKKEAEERGNEETIKAANELLKTIEEAKKRLEEKYKEVMK
B15: usp_38_diff_out_18_14_267 (protein)
chain: SAELSEALKSNLETLTADVAADTDRVIRLLDARKDDPEAVKRIHERARRNLAGVEAYAEEVKAEAEKAGDAEVKAAAEKLLAAVAAARARIDARYAEVMA
B16: usp_38_diff_out_18_14_258 (protein)
chain: SAELEEATISNLKLLKEDVKKETERVIRLLEKNKDDPERVKRIYERAQRDLAGVETYAKEVLEEAKKNGWEEKEKAAKELLEEVDKAKEEIEKKVKEVLA

Molecular target: T1, USP38, Q8NB14
Assay: median log2 fold change of GCK-ALFA target abundance (FLAG IP / Myc IP barcode read proportion) (log2 ratio); each designed protein is fused to an ALFA-tag nanobody in HEK293 cells to bring the named protein to FLAG-tagged glucokinase (GCK); Myc marks an untargeted standard; higher = target protein stabilised (more abundant)
Conditions: target protein: 3xFLAG-MCP-GCK-ALFA reporter; HEK293 landing pad (RPLP)
How it was run: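 Binders fused to an ALFA nanobody were recombined as a library into HEK293 landing-pad cells, which were induced with 2 μg mL^−1 doxycycline and then transfected to express a FLAG-tagged target and a Myc-tagged standard. After 48 h, circular RNA barcodes recovered by anti-FLAG and anti-Myc immunoprecipitation of lysates were reverse transcribed, amplified and sequenced. Each binder's target abundance is the median log2 ratio of FLAG to Myc barcode read proportions, from barcodes present at ≥10^−7 in both replicates, binders carrying ≥3 barcodes per replicate, a 10^−6 pseudocount and pooled replicates.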

Point of comparison: B1, “median log2 fold change” value -0.0538. Against it:
- B2 — within 0.2 log units, -0.188
- B3 — higher, 0.153
- B4 — higher, 0.391
- B5 — higher, 0.186
- B6 — within 0.2 log units, 0.0949
- B7 — lower, -0.521
- B8 — lower, -1.06
- B9 — within 0.2 log units, 0.118
- B10 — lower, -0.331
- B11 — within 0.2 log units, -0.00381
- B12 — within 0.2 log units, -0.0262
- B13 — within 0.2 log units, 0.0867
- B14 — within 0.2 log units, 0.123
- B15 — within 0.2 log units, 0.0912
- B16 — within 0.2 log units, 0.144
